Test results: PubChem BioAssay (Tox21)
Where “and” joins values, the source holds several entries; their conditions need not be identical. Equal values may be shown once. Inconclusive results are not listed. A call without a number means that no potency is given here. Calls of active or inactive are those of the source. Unless noted, calls come from the whole dose curve; as a rule, active = well fitted curve in the direction sought with a large enough effect in the repeat runs; inconclusive = weak or mixed curves; inactive = no such curve, though single readings can be large; an effect the other way counts as inactive or inconclusive.

What was measured:
[1] = qHTS assay to identify small molecule antagonists of the estrogen receptor alpha (ER-alpha) signaling pathway using the BG1 cell line in the presence of 0.1 nM 17-beta-estradiol - cell viability counter screen (AID 1259241); note: nearly all actives have a fitted effect of over 40% in size
Summary of the method: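 Measures cytotoxicity alongside the ER-alpha antagonist readout: VM7Luc4E2 cells, charcoal-stripped serum, 0.1 nM 17beta-estradiol final, 22 hr compound incubation at 37C, CellTiter-Fluor fluorescence.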

[2] = qHTS assay to identify small molecule antagonists of the androgen receptor (AR) signaling pathway using the MDA cell line in the presence of 0.5 nM R1881 - cell viability counter screen (AID 1259242); note: nearly all actives have a fitted effect of over 45% in size; note: potency is the fitted concentration of half-maximal effect
Summary of the method: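 qHTS format. MDA-kb2 (MMTV-luc, AR/GR responsive) + cpd + 0.5 nM R1881 final, 16 hr 37C/0% CO2 → CellTiter-Fluor 30 min → fluorescence intensity.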

[3] = qHTS assay to identify small molecule HDAC inhibitors (AID 1259364); note: potency is the fitted concentration of half-maximal effect;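 note: wild-type HCT-116 cells with endogenous class I/II HDAC activity; nearly all actives have a fitted effect of over 45% in size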
Summary of the method: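 Quantitative high-throughput format: overnight-seeded HCT-116 cells got compounds for 2 hr at 37C; HDAC-Glo I/II reagent added, 30 min RT, luminescence measured.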

[4] = qHTS assay to identify small molecule HDAC inhibitors - cell viability counter screen (AID 1259365); note: nearly all actives have a fitted effect of over 50% in size; note: potency is the fitted concentration of half-maximal effect
Summary of the method: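 Following a 2hr exposure of overnight-plated wild-type HCT-116 cells to DMSO-delivered compounds, CellTiter-Glo was added and luminescence recorded after 30min at room temperature.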

[5] = qHTS assay to identify small molecule agonists of the sonic hedgehog signaling (Shh) pathway - cell viability counter screen (AID 1259366); note: nearly all actives have a fitted effect of over 50% in size; note: potency is the fitted concentration of half-maximal effect
Summary of the method: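 After a 4hr attachment at 37C, NIH/3T3 cells bearing an integrated Gli1-driven luciferase reporter were dosed with compounds. Treatment lasted 24hr, with the final hour including CellTiter-Fluor for a fluorescence viability measurement.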

[6] = qHTS assay to identify small molecule antagonists of the sonic hedgehog signaling (Shh) pathway - cell viability counter screen (AID 1259367); note: nearly all actives have a fitted effect of over 55% in size; note: potency is the fitted concentration of half-maximal effect
Summary of the method: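 Fluorescence read-out (CellTiter-Fluor, 1 hr at 37C) taken after 23 hr compound treatment of 3T3 Gli1-Luc cells stimulated with conditioned medium. Cells were seeded at 2,000 per well and pre-incubated 4 hr.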

[7] = qHTS assay to identify small molecule agonists of the sonic hedgehog signaling (Shh) pathway (AID 1259368; calls by dose curve; note: nearly all actives have a fitted effect of over 15% in size; note: potency is the fitted concentration of half-maximal effect)
Summary of the method: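 Quantitative high-throughput format using a Gli1-driven firefly luciferase reporter line derived from NIH/3T3 cells. After a 24 hr compound treatment at 37 C and 5% CO2, luminescence reported Gli1 response element activity.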

[8] = biological target: Androgen receptor (Homo sapiens) (UniProt P10275); test: qHTS assay to identify small molecule antagonists of the androgen receptor (AR) signaling pathway using the MDA cell line in the presence of 0.5 nM R1881 (AID 1259243); note: nearly all actives have a fitted effect of over 50% in size; note: potency is the fitted concentration of half-maximal effect
Summary of the method: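 Antagonist mode quantitative HTS in MDA-kb2 MMTV-luciferase cells, agonist R1881 at 0.5 nM final, 16 hr exposure at 37C and 0% CO2, luminescent detection.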

[9] = biological target: Estrogen receptor (Homo sapiens) (UniProt P03372); test: qHTS assay to identify small molecule antagonists of the estrogen receptor alpha (ER-alpha) signaling pathway using the BG1 cell line in the presence of 0.1 nM 17-beta-estradiol (AID 1259244); note: nearly all actives have a fitted effect of over 50% in size; note: potency is the fitted concentration of half-maximal effect
Summary of the method: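 Reporter is a stably transfected luciferase under four estrogen responsive elements in VM7Luc4E2 cells expressing native full-length ER-alpha; inhibition of 0.1 nM (final) 17beta-estradiol-driven signal over 22 h is read by luminescence.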

[10] = qHTS assay to identify small molecule phospholipidosis (PLD) inducers (AID 1259344; active = well fitted curve in the direction sought with a large enough effect; an effect the other way counts as inactive or inconclusive)
Summary of the method: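 Read-out is LipidTOX Red fluorescence (ex 595/em 615) imaged in HepG2 cells after 24 h compound exposure at 37 C, with Hoechst nuclear counterstain (ex 352/em 461) allowing per-cell normalisation.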

Androgen receptor (Homo sapiens), sequence (P10275 whole entry, looked up): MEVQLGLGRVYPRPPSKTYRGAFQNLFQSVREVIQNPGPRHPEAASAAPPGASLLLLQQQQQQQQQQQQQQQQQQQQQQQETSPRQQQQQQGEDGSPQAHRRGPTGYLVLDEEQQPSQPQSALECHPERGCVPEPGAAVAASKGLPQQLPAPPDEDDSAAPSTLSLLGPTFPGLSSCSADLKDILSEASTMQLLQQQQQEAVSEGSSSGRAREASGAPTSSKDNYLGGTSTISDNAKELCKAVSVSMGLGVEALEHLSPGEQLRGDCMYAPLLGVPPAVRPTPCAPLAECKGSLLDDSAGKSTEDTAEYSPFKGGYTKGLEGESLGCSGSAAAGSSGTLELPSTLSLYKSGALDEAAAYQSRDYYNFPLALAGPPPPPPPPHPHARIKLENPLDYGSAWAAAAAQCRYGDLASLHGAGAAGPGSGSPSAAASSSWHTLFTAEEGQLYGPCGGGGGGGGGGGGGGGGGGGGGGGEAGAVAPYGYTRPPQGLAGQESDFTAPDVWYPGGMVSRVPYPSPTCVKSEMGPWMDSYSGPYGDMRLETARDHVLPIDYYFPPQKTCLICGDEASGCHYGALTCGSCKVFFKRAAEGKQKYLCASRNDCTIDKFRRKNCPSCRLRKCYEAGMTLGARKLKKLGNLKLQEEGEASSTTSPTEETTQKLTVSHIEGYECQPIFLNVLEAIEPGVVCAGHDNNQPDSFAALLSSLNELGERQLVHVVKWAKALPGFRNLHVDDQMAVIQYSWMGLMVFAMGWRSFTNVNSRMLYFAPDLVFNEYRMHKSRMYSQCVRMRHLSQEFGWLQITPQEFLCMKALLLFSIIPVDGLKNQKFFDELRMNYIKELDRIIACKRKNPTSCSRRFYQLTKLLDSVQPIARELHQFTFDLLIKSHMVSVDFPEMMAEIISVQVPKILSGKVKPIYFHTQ
Estrogen receptor (Homo sapiens), sequence (P03372 whole entry, looked up): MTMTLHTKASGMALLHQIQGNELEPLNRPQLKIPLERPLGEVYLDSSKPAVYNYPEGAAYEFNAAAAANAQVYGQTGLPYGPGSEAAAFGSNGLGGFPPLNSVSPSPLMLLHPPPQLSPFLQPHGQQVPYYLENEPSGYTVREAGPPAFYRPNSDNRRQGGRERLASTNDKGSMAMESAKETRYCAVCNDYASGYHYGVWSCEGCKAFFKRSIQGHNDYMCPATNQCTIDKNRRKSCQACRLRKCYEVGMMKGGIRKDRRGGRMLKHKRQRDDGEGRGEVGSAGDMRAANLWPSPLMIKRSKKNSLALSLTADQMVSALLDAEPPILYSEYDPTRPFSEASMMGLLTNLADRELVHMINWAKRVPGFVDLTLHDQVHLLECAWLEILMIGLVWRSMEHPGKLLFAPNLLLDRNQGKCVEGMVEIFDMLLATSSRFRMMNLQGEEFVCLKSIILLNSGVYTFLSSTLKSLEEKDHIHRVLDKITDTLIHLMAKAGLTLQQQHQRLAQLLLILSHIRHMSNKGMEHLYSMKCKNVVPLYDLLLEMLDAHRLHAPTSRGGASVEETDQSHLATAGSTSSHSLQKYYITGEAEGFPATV

Compound | Potency [1] | Potency [2] | Potency [3] | Potency [4] | Potency [5] | Potency [6] | Potency [7] | Potency [8] | Potency [9] | outcome [10]
C=CC(=O)OC(C)(C)C | inactive | inactive | inactive | inactive | inactive | inactive | – | – | – | –
CC(=O)C(C)(C)C | inactive | inactive | inactive | inactive | inactive | inactive | inactive | – | – | –
COc1c(C(C)(C)C)cc([N+](=O)[O-])c(C)c1[N+](=O)[O-] | inactive | inactive | inactive | inactive | inactive | inactive | inactive | – | – | –
CCCCN=C=O | inactive | inactive | – | inactive | inactive | inactive | inactive | – | – | –
[CH3][Sn]([CH3])([Cl])[Cl] | inactive | inactive | inactive | inactive | inactive | inactive | 7.82 µM (active) and 24.3 µM (active) | – | – | –
BrCC(Br)C1CCC(Br)C(Br)C1 (centres undefined) | inactive | inactive | – | – | inactive | inactive | – | – | – | –
COc1nn(C(=O)NS(=O)(=O)c2ccccc2OC(F)(F)F)c(=O)n1C | inactive | inactive | – | inactive | inactive | inactive | inactive | – | – | –
CCOP(=S)(OCC)SCSCC | inactive | inactive | – | – | inactive | inactive | inactive | – | – | –
CC1C(=O)C[C@]2(C(C)C)C[C@H]12 (some centres undefined) | inactive | inactive | inactive | inactive | inactive | inactive | inactive | – | – | –
CCCCNP(N)(N)=S | inactive | inactive | – | inactive | inactive | inactive | inactive | – | – | –
C/C=C/C=O | inactive | inactive | inactive | – | inactive | inactive | inactive | – | – | –
CCCCN(N=O)C(=N)N[N+](=O)[O-] | inactive | inactive | inactive | inactive | inactive | inactive | inactive | – | – | –
CCn1cc[n+](C)c1 | inactive | inactive | inactive | inactive | inactive | inactive | inactive | – | – | –
c1ccoc1 | inactive | inactive | inactive | inactive | inactive | inactive | inactive | – | – | –
CN1[C@@H]2CC[C@H]1CC(OC(=O)c1cc(Cl)cc(Cl)c1)C2 (some centres undefined) | inactive | inactive | inactive | inactive | – | – | inactive | – | – | –
CCOS(C)(=O)=O | inactive | inactive | inactive | inactive | inactive | inactive | inactive | – | – | –
O=S(=O)(Cl)c1ccccc1 | inactive | inactive | inactive | inactive | inactive | inactive | inactive | – | – | –
Cc1ccc(N)cc1C | inactive | inactive | inactive | inactive | inactive | inactive | inactive | – | – | –
CCOP(=O)(OCC)Oc1ccc([N+](=O)[O-])cc1 | inactive | inactive | inactive | – | – | – | inactive | – | – | –
O=C(O)C1(c2ccc3c(c2)OC[C@H](Cc2ccc(-c4ccccc4)cc2)[C@H]3O)CCCC1 | inactive | inactive | inactive | inactive | inactive | inactive | inactive | – | – | –
O=Cc1ccc2c(c1)OCO2 | inactive | inactive | inactive | inactive | inactive | inactive | inactive | – | – | –
CCCCC(O)(Cn1cncn1)c1ccc(Cl)cc1Cl (centres undefined) | – | inactive | inactive | inactive | – | – | inactive | 54.4 µM (active) | – | –

Compound | Potency [1] | Potency [2] | Potency [3] | Potency [4] | Potency [5] | Potency [6] | Potency [7] | Potency [8] | Potency [9] | outcome [10]
NCCCNCCCN | – | inactive | – | inactive | inactive | inactive | inactive | inactive | – | –
O=C(CCl)c1ccc(Cl)cc1Cl | – | inactive | – | inactive | 33.5 µM (active) | inactive | inactive | 13.3 µM (active) | inactive | inactive
COc1ccc(-c2ccccc2)cc1NNC(=O)OC(C)C | – | inactive | – | inactive | inactive | – | inactive | 63.7 µM (active) | 71.5 µM (active) | –
CCCCCC[N+](=O)[O-] | – | inactive | – | inactive | inactive | inactive | inactive | inactive | – | –
C=CCCl | – | inactive | inactive | inactive | inactive | inactive | inactive | – | inactive | –
Cc1ccccc1CCl | inactive | inactive | – | – | inactive | inactive | inactive | – | – | –
O=C(O)COc1ccc(Cl)cc1 | – | inactive | inactive | inactive | inactive | inactive | inactive | – | inactive | –
Nc1ccc(N=Nc2ccc(-c3ccc(N=Nc4c(S(=O)(=O)O)cc5cc(S(=O)(=O)O)c(N=Nc6ccccc6)c(O)c5c4N)cc3)cc2)c(N)c1 | – | inactive | 15.7 µM (active) | 17.6 µM (active) | 17.6 µM (active) | 19.7 µM (active) | inactive | – | inactive | –
Cc1ccc(-c2c(Cl)nc(C#N)n2S(=O)(=O)N(C)C)cc1 | inactive | – | – | inactive | – | – | – | 38.5 µM (active) | 43.2 µM (active) | –
Sc1ccccc1Cl | – | inactive | inactive | inactive | inactive | inactive | – | inactive | inactive | –
C[N+](C)(C)CCCl | – | inactive | inactive | – | inactive | inactive | inactive | inactive | – | –
COC1=CC(=O)O[C@@H](CCc2ccccc2)C1 | – | inactive | – | inactive | – | inactive | – | 40.1 µM (active) | – | –
CS/C(C)=N/OC(=O)N(C)SN(C)C(=O)O/N=C(\C)SC | inactive | – | inactive | inactive | 54.5 µM (active) | inactive | – | inactive | – | –
NS(=O)(=O)C(F)(F)C(F)(F)C(F)(F)C(F)(F)C(F)(F)C(F)(F)C(F)(F)C(F)(F)F | – | inactive | inactive | inactive | inactive | inactive | inactive | inactive | inactive | –
COP(=S)(OC)Oc1cc(Cl)c(I)cc1Cl | – | inactive | inactive | inactive | inactive | – | inactive | 54.5 µM (active) | – | –
CCOC(=O)COc1cc(-c2nn(C)c(OC(F)F)c2Cl)c(F)cc1Cl | – | inactive | inactive | inactive | inactive | inactive | inactive | inactive | – | –
COC(C)(C)CCC[C@H](C)C/C=C/C(C)=C/C(=O)OC(C)C | – | inactive | – | inactive | inactive | inactive | – | inactive | – | –
C/C(=C\c1ccccc1)[N+](=O)[O-] | inactive | – | inactive | inactive | 15.4 µM (active) | – | – | 12.2 µM (active) | inactive | –
O=C(C(Cl)(Cl)Cl)C(Cl)(Cl)Cl | – | inactive | inactive | inactive | inactive | inactive | inactive | inactive | inactive | –
O=[N+]([O-])c1ccccc1CCl | – | inactive | inactive | inactive | inactive | inactive | inactive | – | inactive | –
CN1C[C@H](CNC(=O)OCc2ccccc2)C[C@@H]2c3cccc4c3c(cn4C)C[C@H]21 | inactive | – | – | inactive | – | inactive | – | – | inactive | –
IC(I)=C(I)I | – | 61.1 µM (active) | inactive | inactive | 7.7 µM (active) | 17.2 µM (active) | inactive | 15.4 µM (active) | – | –
